An excerpt weighted towards active compounds, which were near 3.3% of everything screened.
BRCT PPI green: blocks human BRCA1 BRCT binding to phosphopeptide, green readout; BRCA1 BRCT-phosphopeptide binding, green fluorescence polarization; Potency, µM (titrated, usually from 76.9 µM), inactives show at the highest dose activity change, negative = inhibition, usual class: inhibitors; 0.05% of 75,000 active; AID 875;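 further: potency means the concentration at half of the fitted maximal effect; plate controls were peptide without protein for full effect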
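Compounds were incubated for 12 min at room temperature with a complex of 100 nM fluorescein-tagged pBACH1 decapeptide and 250 nM His-tagged BRCT protein. Buffer was phosphate pH 7.3 with EDTA, DTT and Tween 20. Disruption of binding lowers the polarization signal.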
Hsp90 Hop PPI: changes Hsp90-Hop TPR2A binding signal, up or down; Potency, µM (highest dose often 57 µM), without a hit: top-dose activity change, negative = inhibition; AlphaScreen TPR2A-His6 binding biotin-Hsp90 C-terminal peptide; 0.44% of 71,000 active; AID 595; active means well fitted curve in either direction with a large enough effect; inconclusive means small, poorly fitted or top-dose-only effect, or another doubt; further: potency means the concentration at half of the fitted maximal effect; on the % scale 0 is the no-effect control and ±100 the full control effect
TSHR ag: activates the human thyroid stimulating hormone receptor; P16473; 0.48% of 73,000 active; AID 926; Potency, µM (titrated, usually from 57.1 µM), for inactives: at the top dose activation, usual class: activators; HEK293-CNG-TSHR cells (CNG channel as cAMP sensor), membrane potential dye, cAMP; active means well fitted activation curve with a large enough effect in the main read-out, with a control signal flat, not every such curve was filed as active; inconclusive means small, poorly fitted or top-dose-only effect, or a change in a side signal; inactive means no such curve, though single readings can be large or run the other way; % of control where 0% means no effect;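 further: the control signal comes from parental cells without the receptor; potency means the concentration at half of the fitted maximal effect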
Target sequence (P16473 whole entry, looked up): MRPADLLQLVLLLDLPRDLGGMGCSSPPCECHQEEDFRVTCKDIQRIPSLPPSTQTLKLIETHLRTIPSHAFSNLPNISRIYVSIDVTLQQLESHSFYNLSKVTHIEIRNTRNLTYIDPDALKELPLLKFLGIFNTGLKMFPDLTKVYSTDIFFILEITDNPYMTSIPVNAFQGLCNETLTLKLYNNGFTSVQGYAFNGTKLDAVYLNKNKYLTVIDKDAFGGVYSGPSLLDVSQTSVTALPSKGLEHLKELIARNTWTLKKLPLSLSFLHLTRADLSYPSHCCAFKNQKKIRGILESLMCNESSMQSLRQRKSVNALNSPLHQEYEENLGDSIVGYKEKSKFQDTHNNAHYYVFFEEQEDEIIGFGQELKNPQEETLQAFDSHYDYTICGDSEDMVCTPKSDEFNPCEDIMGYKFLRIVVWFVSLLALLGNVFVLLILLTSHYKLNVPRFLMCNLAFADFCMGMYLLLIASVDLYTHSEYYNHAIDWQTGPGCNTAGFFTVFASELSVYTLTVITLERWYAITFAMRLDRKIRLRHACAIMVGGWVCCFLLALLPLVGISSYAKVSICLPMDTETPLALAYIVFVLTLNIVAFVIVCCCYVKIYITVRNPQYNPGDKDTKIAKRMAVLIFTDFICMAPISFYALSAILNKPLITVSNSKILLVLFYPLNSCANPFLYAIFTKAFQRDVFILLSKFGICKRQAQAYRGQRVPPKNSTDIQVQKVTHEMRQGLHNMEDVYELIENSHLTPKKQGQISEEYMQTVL
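HEK 293 cells stably expressing TSHR and a cAMP-gated CNG channel; parental CNG-only cells as counterscreen. Cells preloaded 60 min with membrane potential dye plus 100 uM RO 20-1724, then compound 30 min; fluorescence read at 590 nm.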
HEK293 cAMP cs: counter-screen for TSHR agonists: cAMP increase in parental HEK293. parental HEK293 CNG cAMP sensor, membrane potential fluorescence. Potency, µM (highest dose often 57.1 µM), without a hit: at the top dose activation, usual class: activators. 2.5% of 73,000 active; further: potency means the concentration at half of the fitted maximal effect; % of control where 0% means no effect; nearly all actives have a fitted effect of over 55% in size
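Parental HEK 293 cells stably expressing a modified CNG channel (no TSHR) report cAMP rise as membrane depolarization. Membrane potential dye with 100 uM RO 20-1724 was loaded for 60 min at room temperature, then compound added for 30 min; fluorescence read at 590 nm.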
YjeE inh: displaces an ADP probe from E. coli YjeE (TsaE) | 0.05% of 71,000 active | purified YjeE enzyme, qHTS inhibition assay | Potency, µM | P0AF67
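Fluorescence polarization of a BODIPY Texas Red–ADP probe (2 uM) bound to purified YjeE (10 uM) was read after 15 min room-temperature incubation with compounds. Loss of polarization marks inhibitors; ADP serves as titrated control.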
BRCT inh red: BRCT-phosphoprotein interaction inhibition (red fluorophore); P38398; BRCT-phosphopeptide binding, red fluorescence polarization; Potency, µM (top dose mostly 76.9 µM), without a hit: at the highest dose activity change, negative = inhibition, usual class: inhibitors; 0.03% of 75,000 active; AID 892; further: on the % scale 0 is the no-effect control and ±100 the full control effect
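Rhodamine-labelled pBACH1 10-mer (100 nM) bound to BRCT domain (100 nM) at pH 7.3; compounds incubated 12 min room temperature, polarization read. Free peptide defines full inhibition; unlabelled decapeptide titrated as control.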
An asterisk follows results filed as active; i = inactive; ? = inconclusive; / = no result shown; [ ] = remark or other dose. Unless noted, the call rests on the fitted dose curve; in most records, active means well fitted curve in the direction sought with a large enough effect; inconclusive means small, poorly fitted or top-dose-only effect, or another doubt; inactive means no such curve, though single readings can be large; an effect the other way counts as inactive or inconclusive.

SMILES	BRCT PPI green	Hsp90 Hop PPI	TSHR ag	HEK293 cAMP cs	YjeE inh	BRCT inh red
O=C(c1cc(C(F)(F)F)cc(C(F)(F)F)c1)N1CCC2(CC1)CN(c1ccccn1)C2	-3.0%	-1.7%	1.8%	5.2%	i	-1.8%
CCN(CC)c1nc(C#N)cc(-c2ccc(OC)cc2)n1	-0.5%	25.1µM*	?	?	i	-4.2%
c1ccc(CNc2nc(-c3cccnc3)nc3ccccc23)cc1	3.7%	-1.0%	?	?	i	1.5%
CC(=O)NC(N1CCCCC1)C(F)(F)C(F)(F)C(F)(F)C(F)F (configuration not stated)	-2.7%	0.4%	1.2%	-1.3%	i	-0.1%
Cc1nc(NCc2ccccc2)c2nc(-c3ccccc3)n(CCN3CCOCC3)c2n1	1.2%	-5.2%	?	31.6µM*	i	0.8%
Cc1ccc(-n2nnnc2SCC(=O)Nc2ccccc2N2CCCCC2)cc1C	-1.9%	22.1%	?	3.16µM*	i	-0.6%
CCCC[C@@H]1C[C@H]1C(NC(=O)Cc1ccccc1)c1ccc(-c2ccccc2)cc1 (some centres not stated)	-0.2%	?	1µM*	25.6%	i	1.1%
COc1cccc(Cn2c(=O)c(-c3cccs3)nc3cnc(N(C)C)nc32)c1	22.6%	12.2%	-3.7%	16.6%	i	0.3%
COc1cccc(Cn2c(=O)c(-c3ccc(Cl)cc3)nc3cnc(OC)nc32)c1	-2.1%	-2.8%	?	?	i	-0.1%
CC(=O)NCCNc1nc(-c2cccnc2)nc2ccccc12	-2.3%	-3.1%	?	?	i	-3.7%
COc1ccc(Cl)cc1-c1nc(-c2ccncc2)no1	-0.8%	-2.5%	9.0%	17.3%	i	0.4%
COC(=O)c1c(C(=O)OC)c2cc(C)ccn2c1Cl	-1.3%	18.1%	?	20µM*	i	1.1%
Cc1cc(-c2ccc(N=Nc3ccc4c(S(=O)(=O)O)cc(S(=O)(=O)O)c(N)c4c3O)c(C)c2)ccc1N=Nc1ccc2c(S(=O)(=O)O)cc(S(=O)(=O)O)c(N)c2c1O	31.6µM*	3.98µM*	-30.2%	-18.7%	79.4µM*	?
O=C(c1[nH]o[n+](=O)c1C(=O)c1csc2ccccc12)c1csc2ccccc12	0.4%[15.4 µM]	-4.4%[11 µM]	3.0%[11.4 µM]	9.3%[11.4 µM]	i	0.4%[15.4 µM]
COC(=O)CSc1nc2ccccc2o1	-0.8%	-0.7%	4.7%	13.1%	i	0.1%
COC(=O)CC1C(C)(C)C(O)C2CC3=C4C=C(OC)OC(c5ccoc5)[C@]4(C)CCC3[C@@]1(C)C2=O (some centres not stated)	-2.1%[3.08 µM]	/	/	/	/	-1.5%
Cc1noc(C)c1-c1cc(NCCN2CCOCC2)ncn1	0.0%	13.8%	2.9%	7.7%	i	0.1%
Clc1ccc(OCc2nc(-c3ccncc3)no2)c(Cl)c1	0.2%	?	?	25.1µM*	i	-0.7%
c1ccc(-c2nnc3sc(-c4csc5c4CCCC5)nn23)cc1	0.1%	-4.2%	?	25.1µM*	i	-2.1%
Cc1cc(C)n(-c2nc3ccccc3nc2N2CCOCC2)n1	-1.0%	0.3%	6.9%	11.1%	i	-0.5%
NCCC[C@@H](CC(=O)N[C@@H]1CCNC[C@H]1C(=O)N[C@H](CC(=O)N[C@@H](CCC(=O)O)CC(=O)O)Cc1ccccc1)NC(=O)C[C@H](CO)NC(=O)[C@@H]1CNCC[C@H]1N	/	31.6µM*	?	?	i	/
CN1CCN(c2ccnc(-c3ccccc3C(F)(F)F)n2)CC1	-0.4%	-3.1%	?	31.6µM*	i	-0.8%
Cc1ccc(-n2nnnc2SCC(N)=O)c(C)c1	0.0%	-5.2%	19.7%	2.4%	i	-0.6%
O=C1CCCCC1Sc1nnc(Cc2cccs2)n1CCc1ccccc1 (configuration not stated)	-0.2%	-10.3%	?	10µM*	i	-0.5%
COc1cccc(-c2nc(NCc3ccccc3OC)c3ccccc3n2)c1	-0.3%	?	/	-7.3%	i	-1.1%
SMILES	BRCT PPI green	Hsp90 Hop PPI	TSHR ag	HEK293 cAMP cs	YjeE inh	BRCT inh red
CC(=O)N(C(C)=O)c1ncc2c([nH]c3ccccc32)c1C#N	2.1%	-3.0%	?	25.1µM*	i	0.1%
CC/C=C\CC[C@H](O)C1=CCCCC1=O	-0.6%[15.4 µM]	/	-0.4%[11.4 µM]	-2.9%[11.4 µM]	/	0.6%[15.4 µM]
c1ccc2c(c1)CCC[C@H]2C1=NCCN1	-3.5%	-1.9%	1.5%	-3.4%	i	-2.7%
CCN(CC)S(=O)(=O)c1ccc(NC2CCCc3ccccc32)nc1 (configuration not stated)	1.0%	5.9%	?	25.1µM*	i	2.5%
CC(C)c1cccc2c([Si](C)(C)C)c3c(nc12)-c1cccc(=O)n1C3	3.2%	?	?	25.1µM*	i	-3.1%
Cc1cc(C)c2nc(C(F)(F)F)nc(N3CC(C)OC(C)C3)c2c1 (configuration not stated)	0.6%	30.0%	?	25.1µM*	i	-1.6%
Cc1ccc(-n2nnnc2SCC(=O)NCCC2=CCCCC2)c(C)c1	-0.6%	10.7%	?	31.6µM*	i	-0.3%
CCNc1ncc2nc(-c3ccc(F)cc3)c(=O)n(Cc3ccc(F)cc3)c2n1	-0.8%	-1.5%	4.0%	2.9%	i	-1.7%
COC(=O)c1cn(C(=O)c2ccco2)c2ccccc12	-1.1%	3.3%	2.8%	-2.4%	i	-1.2%
c1ccc(-c2nnc3sc(-c4ccncc4)nn23)cc1	-1.6%	-5.2%	-1.3%	-6.0%	i	-0.3%
CC1CC2(C)Oc3ccccc3C3OCC1(COC(=O)Nc1ccccc1)C(C)C32 (configuration not stated)	-0.6%	/	/	/	/	-0.3%
NCCC[C@@H](CC(=O)N[C@@H]1CCNC[C@H]1C(=O)N[C@H](CC(=O)N[C@@H](CCC(=O)O)CC(=O)O)Cc1ccccc1)NC(=O)C[C@H](CO)NC(=O)[C@@H]1CCCC[C@H]1N	/	-20.1%	5.1%	8.4%	i	/
Fc1ccc(Nc2nc(-c3ccoc3)nc3ccccc23)cc1	3.4%	-4.2%	-4.0%	15.7%	i	2.7%
COc1ccc(CNc2ncnc3ccc(-c4ccc(N(C)C)cc4)cc23)c(OC)c1	-0.8%	?	?	-50.2%	i	-0.6%
O=S(=O)(c1cccc2cccnc12)N(CCO)CCO	-0.9%	-2.0%	4.2%	-1.5%	i	-1.1%
CCc1nc(N2CCCC(C)C2)c2oc3ccccc3c2n1 (configuration not stated)	-3.8%	10.3%	?	15.8µM*	i	0.2%
CC(=O)OC[C@H]1O[C@@H](O/N=C(\C)CCN2CCCCc3nc(C)c(C)cc32)[C@H](OC(C)=O)[C@@H](OC(C)=O)[C@H]1OC(C)=O	-1.0%[15.4 µM]	/	-0.2%[11.4 µM]	-8.7%[11.4 µM]	/	0.6%[15.4 µM]

Screens from PubChem BioAssay.
